Source: PubChem BioAssay
Shn3 inh set2: reduces Shn3 3'UTR luciferase signal in osteoblasts. Clone20 osteoblast Shn3 3'UTR firefly luciferase, 24 h. inhibition, % at 12.5 µM. 360,000 tested, 0.52% active;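 active = mean inhibition of at least 75% with every replicate also reaching 75%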;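 note: 0% = median of neutral control wells and 100% = pilot-screen positive control compound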
aSyn UTR inh: MLPCN primary screen, SNCA 5' untranslated region | inhibition, % (tested at 7.5 µM) | 300,000 tested, 0.82% active | alpha-synuclein 5'UTR reporter, inhibitor activity | AID 1813; in the data active = inhibition above about 60%;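 note: H4 neuroglioblastoma cells stably carrying SNCA 5'UTR luciferase fusion; 0% = DMSO wells and 100% = positive control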
LMP1 NFkB inh: inhibitors of Epstein-Barr LMP1-induced NF-kappaB reporter | inhibition, % at 12.5 µM | AID 504558 | 350,000 tested, 0.69% active | LMP1-induced NF-kappaB luciferase reporter cells, luminescence; in the data active = inhibition above about 41%;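 note: 0% = neutral control wells and 100% = reference inhibitor control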
PAX8 inh HTS: lowers PAX8-driven luciferase in RMG-I cells | RMG-I TPO-luciferase reporter, SteadyGlo, 24 h | inhibition, % at 12.6 µM | 360,000 tested, 1.2% active;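 active = mean replicate inhibition at least 60% with every replicate also reaching 60%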;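 note: luciferase light reporting Pax8 driven TPO promoter activity; plate controls were median of neutral control wells for no effect and mitoxantrone controls for full effect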
MITF TRPM1 inh: reduces MITF-dependent TRPM1 promoter luciferase signal | SK-MEL-5 TRPM1 promoter luciferase, 24 h | 330,000 tested, 0.83% active | inhibition, % at 12.5 µM | AID 488899;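 active = mean inhibition across replicates of 60% or more, whatever share of single replicates reaches that level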
Numbers without * were called inactive; · = no result given; ! = repeats disagree. Shown are actives, neighbours in structure and some others; about 2.1% of the full set was active somewhere.

SMILES	Shn3 inh set2	aSyn UTR inh	LMP1 NFkB inh	PAX8 inh HTS	MITF TRPM1 inh
COc1cccc(F)c1C(C[N+](=O)[O-])c1c(N)n(C)c(=O)n(C)c1=O (configuration not stated)	-110	-19	-7	100*	67*
CCOC(=O)CS(=O)(=O)c1ccccc1	-9	-9	2	3	-6
O=C(Nc1ccc(S(=O)(=O)NC2=NCCCCC2)cc1)c1ccc([N+](=O)[O-])s1	11	-66	3	95*	89*
CCOC(=O)C1=C(C)OC(N)=C(C(=O)OCC)C1c1ccncc1 (configuration not stated)	-8	7	2	·	12
CCCN(C(=O)c1ccc(N2CCCC2=O)cc1)C1CCS(=O)(=O)C1 (configuration not stated)	-5	·	0	2	7
COC(=O)C1=C(C)N(Cc2ccccc2)C(=NCCc2c[nH]c3ccccc23)N[C@H]1c1cccc(F)c1	98*	·	-1	21	46
COc1ccc2nc(S(=O)Cc3ncc(C)c(OC)c3C)[nH]c2c1 (configuration not stated)	-3	-41	84*	26	17
Cc1ccc(Nc2cc(C)nc(NCc3ccccc3)n2)cc1	82	-11	11	19	41
COc1ccc(NC(=O)Nc2ccc3c(c2)C(=O)N([C@H](C)CO)C[C@H](C)[C@@H](CN(C)S(=O)(=O)c2ccccc2)OCCCC[C@@H](C)O3)cc1	·	·	·	12	·
COc1ccc(C(=O)CCN2CCN(c3ccccc3OC)CC2)cc1	27	-6	-2	83*	5
COc1cnc(-c2ccccn2)nc1Oc1ccccc1	7	-47	24	40	9
Cc1c(NP(=O)(Oc2ccccc2F)Oc2ccccc2F)c(=O)n(-c2ccccc2)n1C	16	-11	-1	7	-2
O=C(C1CC1)N1C[C@@H]2N[C@H](C1)C2c1ccc(-c2ccccc2F)cc1 (some centres not stated)	·	·	·	87*!	·
C=C1C(=O)O[C@H]2C1CC[C@@](C)(O)C13C=CC(C)(C21)C1(C3)C(=O)O[C@@H]2C3C(C)=CCC3[C@](C)(O)C[C@H](OC(C)=O)C21 (some centres not stated)	-18	-29	-4	87*	5
Cc1ccc(S(=O)(=O)Nc2ccc3c(c2)C(=O)N([C@H](C)CO)C[C@H](C)[C@H](CN(C)S(=O)(=O)c2ccc(C)cc2)OCCCC[C@H](C)O3)cc1	·	·	·	63*	·
Cc1cc(C)nc(Nc2nc(C(N)Cc3ccc(F)cc3)cs2)n1 (configuration not stated)	29	·	·	84*	·
C[C@@H]1CCCCO[C@H](CN(C)S(=O)(=O)c2ccc(Cl)cc2)[C@H](C)CN([C@H](C)CO)C(=O)c2cc(N(C)C)ccc2O1	·	·	·	68*	·
CCCCCCCC[n+]1cccc(C(=O)N(CC)CC)c1	-1	11	-2	2	14
CC(=NCc1cccnc1)C1=C(O)c2ccccc2C1=O	11	4	-7	-9	-2
CCN1c2ccccc2N(C)C1(C)c1ccccc1 (configuration not stated)	89*	·	8	·	60
COc1ccccc1NC(=O)N1CCCCN2[C@H](C1)[C@@H](c1ccc(-c3cccc(C#N)c3)cc1)[C@@H]2CO	·	·	·	83*	·
O=C(Nc1ncccc1O)c1cc2ccccc2o1	-57	-54	42*	9	-18
COc1ccc(C2c3[nH]c4ccccc4c3CCN2CCCn2cccn2)c(C)c1C (configuration not stated)	22	-28	12	32	16
Cc1cc(CNC(=O)[C@H]2C[C@@H]2[C@H](NP(=O)(c2ccccc2)c2ccccc2)c2ccccc2)nn1C	·	·	·	-8	·
C[C@@H]1CCCCO[C@H](CN(C)Cc2ccncc2)[C@H](C)CN([C@@H](C)CO)C(=O)c2cc(NC(=O)C3CCCCC3)ccc2O1	·	·	·	67*	·
CCCCCc1c(O)nc(SCC(=O)NCC2CCCO2)[nH]c1=O (configuration not stated)	-36	22	0	·	-4
COc1ccc(-c2csc3ncnc(NCCO)c23)cc1	18	2	42*	-9	0
O=C(NC(c1ccccc1)c1ccc2ccccc2n1)C1CCN(Cc2cccc(C(F)(F)F)c2)CC1 (configuration not stated)	5	·	·	-6	·
C[C@@H]1CN([C@@H](C)CO)C(=O)Cc2cc(NC(=O)NC3CCCCC3)ccc2O[C@H]1CN(C)CC1CCCCC1	·	·	·	67*	·
CCOC(=O)C1CCN(C(=O)C(C)N(c2ccc(Oc3ccccc3)cc2)S(C)(=O)=O)CC1 (configuration not stated)	87*	-7	21	-1	14
